Measured values published in PubChem BioAssay (Tox21).
“And” between values parts separate entries of the source, which are not always exact repeats. Identical values can stand only once. Results filed as inconclusive are left out. Where a call stands in place of a potency, no number is given. Where a structure was tested more than once in an assay, its records may differ in their call. The source made the active and inactive calls. Unless noted, calls come from the whole dose curve; as a rule, active = well fitted curve in the direction sought with a large enough effect in the repeat runs; inconclusive = weak or mixed curves; inactive = no such curve, though single readings can be large; an effect the other way counts as inactive or inconclusive.

Tests used:
[1] = qHTS assay to identify aromatase inhibitors - cell viability counter screen (AID 743084);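 note: cells stimulated with testosterone during compound exposure; nearly all actives have a fitted effect of over 55% in size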; note: potency is the fitted concentration of half-maximal effect
[2] = molecular target: Aryl hydrocarbon receptor (Homo sapiens) (UniProt P35869); assay: qHTS assay to identify small molecule that activate the aryl hydrocarbon receptor (AhR) signaling pathway (AID 743085); note: nearly all actives have a fitted effect of over 15% in size; note: potency is the fitted concentration of half-maximal effect;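 for activation: HG2L7.5c1 human HepG2 liver cells with stably integrated DRE-driven firefly reporter; series mostly up to about 70 µM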
Chain of Aryl hydrocarbon receptor (Homo sapiens) (P35869 whole entry, looked up): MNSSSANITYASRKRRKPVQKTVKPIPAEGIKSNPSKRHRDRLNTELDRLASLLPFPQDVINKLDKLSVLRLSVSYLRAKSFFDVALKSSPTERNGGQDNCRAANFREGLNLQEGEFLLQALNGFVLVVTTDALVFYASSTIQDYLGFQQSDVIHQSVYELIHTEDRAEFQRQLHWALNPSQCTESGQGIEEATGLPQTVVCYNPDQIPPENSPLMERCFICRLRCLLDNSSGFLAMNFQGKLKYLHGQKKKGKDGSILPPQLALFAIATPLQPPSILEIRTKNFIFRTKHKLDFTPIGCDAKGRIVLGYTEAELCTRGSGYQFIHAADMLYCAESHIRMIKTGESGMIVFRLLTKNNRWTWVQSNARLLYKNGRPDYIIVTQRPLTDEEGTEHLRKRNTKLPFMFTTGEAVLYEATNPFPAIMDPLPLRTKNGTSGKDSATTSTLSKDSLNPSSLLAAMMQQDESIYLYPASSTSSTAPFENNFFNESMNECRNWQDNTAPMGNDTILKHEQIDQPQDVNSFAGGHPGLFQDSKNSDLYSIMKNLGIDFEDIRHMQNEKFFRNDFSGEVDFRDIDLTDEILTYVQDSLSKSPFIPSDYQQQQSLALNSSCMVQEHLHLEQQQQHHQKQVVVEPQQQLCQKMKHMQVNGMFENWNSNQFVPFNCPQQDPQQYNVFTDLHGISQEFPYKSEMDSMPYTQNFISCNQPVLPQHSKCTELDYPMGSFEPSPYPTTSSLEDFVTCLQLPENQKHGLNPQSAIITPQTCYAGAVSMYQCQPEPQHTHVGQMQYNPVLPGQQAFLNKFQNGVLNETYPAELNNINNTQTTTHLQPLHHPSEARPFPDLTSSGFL
How it was run: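 Luminescence read-out: ONE-Glo reagent, 30 min at room temperature, in HG2L7.5c1 HepG2 reporter cells treated 24 h at 37C. Viability was measured beforehand by CellTiter-Fluor fluorescence after 30 min at 37C.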

[3] = qHTS assay to identify small molecule that activate the aryl hydrocarbon receptor (AhR) signaling pathway - cell viability counter screen (AID 743086); note: nearly all actives have a fitted effect of over 45% in size; note: potency is the fitted concentration of half-maximal effect
How it was run: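 HepG2-AhR-luc (HG2L7.5c1) cells, 4000/well, were preincubated 5 h at 37C, exposed to compound in qHTS format for 24 hr at 37C, then given CellTiter-Fluor for 30 min; viability was read as fluorescence in the reporter wells.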

[4] = molecular target: Peroxisome proliferator-activated receptor gamma (Homo sapiens) (UniProt P37231); assay: qHTS assay to identify small molecule agonists of the peroxisome proliferator-activated receptor gamma (PPARg) signaling pathway (AID 743094; active = well fitted activation curve with a large enough effect in the signal ratio in the repeat runs, not every such curve was filed as active; the % refers to the signal ratio)
Chain of Peroxisome proliferator-activated receptor gamma (Homo sapiens) (P37231 whole entry, looked up): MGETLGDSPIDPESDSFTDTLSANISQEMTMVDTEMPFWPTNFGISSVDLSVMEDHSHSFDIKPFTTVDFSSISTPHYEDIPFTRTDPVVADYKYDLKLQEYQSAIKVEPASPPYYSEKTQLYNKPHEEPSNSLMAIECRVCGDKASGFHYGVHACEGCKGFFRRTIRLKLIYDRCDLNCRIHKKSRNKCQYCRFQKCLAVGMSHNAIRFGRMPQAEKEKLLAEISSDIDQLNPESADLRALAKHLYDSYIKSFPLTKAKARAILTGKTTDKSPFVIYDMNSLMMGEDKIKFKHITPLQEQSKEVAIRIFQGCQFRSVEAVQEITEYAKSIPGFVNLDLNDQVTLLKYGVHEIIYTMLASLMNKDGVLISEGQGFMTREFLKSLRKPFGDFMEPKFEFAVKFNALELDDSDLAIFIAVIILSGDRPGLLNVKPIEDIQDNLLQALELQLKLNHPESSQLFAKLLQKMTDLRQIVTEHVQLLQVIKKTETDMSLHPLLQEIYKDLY
How it was run: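 Agonism was assessed in a beta-lactamase reporter system, HEK293H cells with a stably integrated UAS-bla construct under PPARg control; the 17 h treatment at 37C preceded a 1 h room-temperature FRET substrate read.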

[5] = qHTS assay to identify small molecule antagonists of the peroxisome proliferator-activated receptor gamma (PPARg) signaling pathway - cell viability counter screen (AID 743194); note: nearly all actives have a fitted effect of over 55% in size
How it was run: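 PPARg-UAS-bla HEK293H cells were plated, rested 5 h at 37 C, then treated with compounds plus rosiglitazone (50 nM final) for 17 h at 37 C; viability was then read by CellTiter-Glo luminescence after 30 min at room temperature.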

[6] = qHTS assay for small molecule agonists of the antioxidant response element (ARE) signaling pathway (AID 743202; active = well fitted activation curve with a large enough effect in the signal ratio in the repeat runs, not every such curve was filed as active; the % refers to the signal ratio; note: potency is the fitted concentration of half-maximal effect)
How it was run: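 Following a 16 h, 37 C exposure of reporter HepG2 cells (ARE-driven beta-lactamase, 2,000 cells/well) to compounds, FRET substrate was applied for 2 h at room temperature and fluorescence intensity recorded.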

[7] = qHTS assay for small molecule agonists of the antioxidant response element (ARE) signaling pathway - cell viability counter screen (AID 743203; calls by dose curve; note: nearly all actives have a fitted effect of over 55% in size)
How it was run: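 ATP content via CellTiter-Glo luminescence served as the viability measure. Cells: ARE-bla HepG2, 2,000 per well. Exposure: 16 hrs, 37C/5% CO2.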

[8] = qHTS assay for small molecule activators of the heat shock response signaling pathway - cell viability counter screen (AID 743209); note: nearly all actives have a fitted effect of over 50% in size; note: potency is the fitted concentration of half-maximal effect
How it was run: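 Compounds dissolved in DMSO were added to overnight-plated HSE-bla HeLa cells and left 5 h at 37 C. Cell viability was quantified by luminescence using CellTiter-Glo.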

[9] = qHTS assay for small molecule activators of the heat shock response signaling pathway (AID 743210; active = well fitted activation curve with a large enough effect in the signal ratio in the repeat runs, with a control signal flat, not every such curve was filed as active; the % refers to the signal ratio; note: series mostly up to about 63 µM)
How it was run: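 Heat shock element–beta-lactamase HeLa reporter cells; qHTS with compounds for 5 h at 37 C; detection by FRET substrate fluorescence after 2.5 h at RT.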

[10] = qHTS assay to identify small molecule agonists of the peroxisome proliferator-activated receptor delta (PPARd) signaling pathway - cell viability counter screen (AID 743211); note: nearly all actives have a fitted effect of over 55% in size
How it was run: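 Read-out: CellTiter-Glo luminescence, 30 min RT, measured in the same wells as the beta-lactamase reporter. Cells: GeneBLAzer PPAR delta UAS-bla HEK293H, 3000 cells/well, compound exposure 17 h at 37C.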

[11] = molecular target: Peroxisome proliferator-activated receptor delta (Homo sapiens) (UniProt Q03181); assay: qHTS assay to identify small molecule agonists of the peroxisome proliferator-activated receptor delta (PPARd) signaling pathway (AID 743212; calls by dose curve)
Chain of Peroxisome proliferator-activated receptor delta (Homo sapiens) (Q03181 whole entry, looked up): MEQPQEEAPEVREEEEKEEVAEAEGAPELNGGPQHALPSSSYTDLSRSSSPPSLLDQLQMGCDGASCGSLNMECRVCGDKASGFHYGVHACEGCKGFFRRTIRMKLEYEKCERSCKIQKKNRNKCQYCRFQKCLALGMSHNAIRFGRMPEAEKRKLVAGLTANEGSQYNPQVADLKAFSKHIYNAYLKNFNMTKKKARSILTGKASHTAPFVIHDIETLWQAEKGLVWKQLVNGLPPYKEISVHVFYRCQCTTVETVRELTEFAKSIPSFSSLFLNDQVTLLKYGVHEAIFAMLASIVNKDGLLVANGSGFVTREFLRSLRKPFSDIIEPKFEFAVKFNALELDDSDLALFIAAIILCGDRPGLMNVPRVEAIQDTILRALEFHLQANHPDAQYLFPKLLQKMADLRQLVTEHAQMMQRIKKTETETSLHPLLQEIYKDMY
How it was run: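 Beta-lactamase reporter read by fluorescence (LiveBLAzer B/G FRET, 2 h, room temperature). Test agents, in DMSO, incubated at 37 C with PPARd-bla HEK293H cells.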

[12] = qHTS assay to identify small molecule antagonists of the peroxisome proliferator-activated receptor delta (PPARd) signaling pathway - cell viability counter screen (AID 743213); note: nearly all actives have a fitted effect of over 50% in size
How it was run: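 Agonist-stimulated (L165041, 300 nM final) HEK293H PPARd UAS-bla cells are exposed to compounds for 17 h at 37 C, and ATP-based luminescence (CellTiter-Glo) from the same wells reports cytotoxicity.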

[13] = molecular target: Peroxisome proliferator-activated receptor delta (Homo sapiens) (UniProt Q03181); assay: qHTS assay to identify small molecule antagonists of the peroxisome proliferator-activated receptor delta (PPARd) signaling pathway (AID 743215; active = well fitted inhibition curve with a large enough effect in the signal ratio in the repeat runs, not every such curve was filed as active; the % refers to the signal ratio; note: series mostly up to about 62 µM)
How it was run: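 Here, a reporter line (HEK293H, beta-lactamase under a UAS) measures PPARd signaling. Compounds are tested against agonist L165041 at 300 nM final concentration over 17 h at 37 C, with fluorescence read after substrate.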

[14] = qHTS assay to identify small molecule antagonists of the farnesoid-X-receptor (FXR) signaling pathway - cell viability counter screen (AID 743221; active = well fitted cell-killing curve with a large enough effect in the repeat runs, not every such curve was filed as active; note: nearly all actives have a fitted effect of over 50% in size)
How it was run: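 HEK 293T FXR-bla cells, 5 h pre-incubation; compound + CDCA 50 uM final, 16 h, 37 C; beta-lactamase FRET read first, then CellTiter-Glo luminescence, 30 min RT.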

[15] = molecular target: Peroxisome proliferator-activated receptor gamma (Homo sapiens) (UniProt P37231); assay: qHTS assay to identify small molecule antagonists of the peroxisome proliferator-activated receptor gamma (PPARg) signaling pathway (AID 743191; calls by dose curve; note: nearly all actives have a fitted effect of over 30% in size; note: potency is the fitted concentration of half-maximal effect)
How it was run: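 GeneBLAzer PPARg UAS-bla HEK293H cells carrying a UAS-driven beta-lactamase reporter were plated at 3000 cells/well, preincubated 5 h at 37C, then given compound for 17 h at 37C; LiveBLAzer B/G FRET substrate was read after 1 h at room temperature.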

[16] = qHTS assay to identify small molecule agonists of the farnesoid-X-receptor (FXR) signaling pathway - cell viability counter screen (AID 743218); note: nearly all actives have a fitted effect of over 45% in size
How it was run: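 Quantitative HTS counter screen measuring ATP-based viability via CellTiter-Glo luminescence in HEK 293T cells carrying a UAS-driven beta-lactamase reporter, after 16 h compound exposure at 37 C.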

[17] = molecular target: Vitamin D3 receptor (Homo sapiens) (UniProt P11473); assay: qHTS assay to identify small molecule agonists of the vitamin D receptor (VDR) signaling pathway (AID 743222; calls by dose curve)
Chain of Vitamin D3 receptor (Homo sapiens) (P11473 whole entry, looked up): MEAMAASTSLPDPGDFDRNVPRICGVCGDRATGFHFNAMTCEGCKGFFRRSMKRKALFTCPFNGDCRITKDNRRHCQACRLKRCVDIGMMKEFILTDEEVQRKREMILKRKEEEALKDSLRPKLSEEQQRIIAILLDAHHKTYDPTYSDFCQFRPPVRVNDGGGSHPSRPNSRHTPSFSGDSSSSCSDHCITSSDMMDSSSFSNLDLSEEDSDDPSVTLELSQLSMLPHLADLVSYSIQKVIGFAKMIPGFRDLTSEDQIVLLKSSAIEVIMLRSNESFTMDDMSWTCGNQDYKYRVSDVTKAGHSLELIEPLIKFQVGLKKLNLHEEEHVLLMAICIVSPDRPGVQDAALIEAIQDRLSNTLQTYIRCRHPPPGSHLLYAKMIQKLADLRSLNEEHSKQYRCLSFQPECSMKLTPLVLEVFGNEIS
How it was run: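 Tox21 cell reporter format: VDR-bla line, 16 h compound exposure in 5% CO2 at 37C, then fluorescence intensity after 2 h with LiveBLAzer B/G FRET substrate.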

[18] = molecular target: Vitamin D3 receptor (Homo sapiens) (UniProt P11473); assay: qHTS assay to identify small molecule antagonists of the vitamin D receptor (VDR) signaling pathway (AID 743223; active = well fitted inhibition curve with a large enough effect in the signal ratio in the repeat runs, not every such curve was filed as active; the % refers to the signal ratio)
How it was run: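 Beta-lactamase reporter read-out: FRET substrate fluorescence after 2 h at room temperature, following 16 h exposure of VDR-bla cells to test compound plus 3 nM (final) 1alpha,25-dihydroxyvitamin D3 agonist at 37C.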

[19] = molecular target: Bile acid receptor (Homo sapiens) (UniProt Q96RI1); assay: qHTS assay to identify small molecule antagonists of the farnesoid-X-receptor (FXR) signaling pathway (AID 743217; active = well fitted inhibition curve with a large enough effect in the signal ratio in the repeat runs, not every such curve was filed as active; the % refers to the signal ratio)
Chain of Bile acid receptor (Homo sapiens) (Q96RI1 whole entry, looked up): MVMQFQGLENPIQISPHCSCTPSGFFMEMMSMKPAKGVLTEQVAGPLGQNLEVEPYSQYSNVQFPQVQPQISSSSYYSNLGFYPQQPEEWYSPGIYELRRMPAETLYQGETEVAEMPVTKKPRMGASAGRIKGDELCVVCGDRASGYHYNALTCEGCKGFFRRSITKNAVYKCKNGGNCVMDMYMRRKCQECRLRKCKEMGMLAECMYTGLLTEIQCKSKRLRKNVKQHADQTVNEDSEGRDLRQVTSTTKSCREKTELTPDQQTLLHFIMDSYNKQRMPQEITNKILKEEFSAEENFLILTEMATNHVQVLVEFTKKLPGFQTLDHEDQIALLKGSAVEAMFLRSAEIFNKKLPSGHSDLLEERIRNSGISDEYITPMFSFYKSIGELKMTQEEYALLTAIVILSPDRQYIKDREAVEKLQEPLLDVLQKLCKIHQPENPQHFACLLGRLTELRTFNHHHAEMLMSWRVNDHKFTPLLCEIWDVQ
How it was run: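 Test compounds are pin-transferred onto FXR-bla HEK 293T cells, then chenodeoxycholic acid is added at 50 uM final. After 16 h at 37 °C, LiveBLAzer B/G substrate is applied for 2 h at room temperature and fluorescence read.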

[20] = molecular target: Bile acid receptor (Homo sapiens) (UniProt Q96RI1); assay: qHTS assay to identify small molecule agonists of the farnesoid-X-receptor (FXR) signaling pathway (AID 743220; active = well fitted activation curve with a large enough effect in the signal ratio in the repeat runs, not every such curve was filed as active; the % refers to the signal ratio)
How it was run: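 FXR-UAS-bla HEK 293T cells carrying a UAS-driven beta-lactamase reporter were plated for 5 h at 37C/5% CO2, then exposed to DMSO-dissolved Tox21 10K compounds for 16 h at 37C. A LiveBLAzer B/G FRET substrate was loaded for 2 h at room temperature before fluorescence reading.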

Row | SMILES | Potency [1] | Potency [2] | Potency [3] | outcome [4] | Potency [5] | Potency [6] | Potency [7] | Potency [8] | outcome [9] | Potency [10] | outcome [11] | Potency [12] | outcome [13] | Potency [14] | Potency [15] | Potency [16] | outcome [17] | outcome [18] | Potency [19] | outcome [20]
1 | COc1ccc(C(=O)c2ccccc2O)c(O)c1 | inactive | inactive | inactive | inactive | inactive | inactive | inactive | inactive | inactive | inactive | inactive | inactive | inactive | inactive | – | – | – | – | – | –
2 | C/C=C/C(=O)N(CC)c1ccccc1C | inactive | inactive | inactive | inactive | inactive | inactive | inactive | – | inactive | inactive | – | inactive | – | – | inactive | inactive | inactive | inactive | – | –
3 | CCCCCCCC/C=C\CCCCCCCC(=O)O | inactive | inactive | inactive | inactive | inactive | inactive | inactive | inactive and 34.7 µM (active) | – | inactive | inactive | inactive | inactive | inactive | – | inactive | – | – | inactive | inactive
4 | CCCCCCCCCCC(CO)CCCCCCCC (stereo unspecified) | inactive | inactive | inactive | inactive | inactive | inactive | inactive | – | inactive | inactive | inactive | inactive | inactive | inactive | – | inactive | inactive | inactive | – | –
5 | CC(=O)Oc1ccc(C(c2ccc(OC(C)=O)cc2)c2ccccn2)cc1 | inactive | inactive | inactive | inactive | inactive | inactive | inactive | – | inactive | inactive | – | inactive | inactive | – | inactive | inactive | – | inactive | – | –
6 | Brc1nc2ccccc2s1 | inactive | 30.5 µM (active) and 13.7 µM (active) | inactive | inactive | inactive | – | inactive | inactive | – | inactive | inactive | inactive | inactive | inactive | inactive | inactive | inactive | – | inactive | inactive
7 | Cc1cccc(Nc2ccccc2C(=O)O)c1C | inactive | inactive | inactive | – | inactive | – | inactive | – | inactive | inactive | – | inactive | inactive | inactive | 43.6 µM (active) | – | – | – | – | –
8 | Nc1ccc2c(c1)C(=O)c1ccccc1C2=O | 60 µM (active) and inactive | 4.77 µM (active) and 3.06 µM (active) | 60 µM (active) | inactive | inactive | – | inactive | inactive | inactive | inactive | – | inactive | inactive | – | inactive | inactive | – | – | – | –
9 | COc1cc([C@H]2Oc3cc([C@H]4Oc5cc(O)cc(O)c5C(=O)[C@@H]4O)ccc3O[C@@H]2CO)ccc1O | inactive | inactive | inactive | inactive | inactive | – | inactive | inactive | – | inactive | – | inactive | – | inactive | inactive | – | – | – | inactive | inactive
10 | Oc1c(Cl)ccc(Cl)c1Cl | inactive | inactive | inactive | inactive | inactive | – | inactive | – | inactive | inactive | – | inactive | inactive | inactive | inactive | inactive | inactive | inactive | inactive | inactive
11 | CC1(C)NC(=O)N(c2ccc([N+](=O)[O-])c(C(F)(F)F)c2)C1=O | inactive | inactive | inactive | inactive | inactive | 6.86 µM (active) and 26.6 µM (active) | inactive | – | inactive | inactive | – | inactive | – | – | inactive | – | inactive | inactive | inactive | inactive
12 | CCC/C=C/C=O | inactive | inactive | inactive | inactive | inactive | inactive | inactive | – | inactive | inactive | – | inactive | – | – | – | inactive | – | – | – | –
13 | Cc1ccc(S(=O)(=O)O)cc1C | inactive | inactive | inactive | inactive | inactive | inactive | inactive | – | – | inactive | inactive | inactive | inactive | inactive | inactive | – | inactive | inactive | – | –
14 | C[C@]12CC[C@@H]3c4ccc(O)cc4CC[C@H]3[C@@H]1CC[C@H]2O | inactive | inactive | inactive | inactive | inactive | – | inactive | – | – | inactive | inactive | inactive | inactive | – | – | inactive | inactive | inactive | – | –
15 | CC(C)=CCO | inactive | inactive | inactive | inactive | inactive | – | inactive | inactive | inactive | inactive | inactive | inactive | – | inactive | inactive | inactive | inactive | inactive | – | –
16 | C1CN(SSN2CCOCC2)CCO1 | 61.1 µM (active) | inactive | inactive | inactive | inactive | inactive | inactive | inactive | – | inactive | – | inactive | inactive | – | – | – | – | – | inactive | inactive
17 | CC(=O)O[C@]1(C(C)=O)CC[C@H]2[C@@H]3C=C(C)C4=CC(=O)CC[C@]4(C)[C@H]3CC[C@@]21C | inactive | inactive | inactive | inactive | inactive | 19.3 µM (active) and 11.9 µM (active) | inactive | inactive | inactive | inactive | – | inactive | – | inactive | – | – | – | inactive | – | –
18 | COC(=O)C(C)Oc1ccc(Oc2ncc(C(F)(F)F)cc2Cl)cc1 (stereo unspecified) | inactive | inactive | inactive | inactive | inactive | – | inactive | – | inactive | inactive | inactive | inactive | inactive | inactive | inactive | inactive | inactive | inactive | – | –
19 | OC[C@H]1O[C@@H]2O[C@H]3[C@H](O)[C@@H](O)[C@@H](O[C@H]4[C@H](O)[C@@H](O)[C@@H](O[C@H]5[C@H](O)[C@@H](O)[C@@H](O[C@H]6[C@H](O)[C@@H](O)[C@@H](O[C@H]7[C@H](O)[C@@H](O)[C@@H](O[C@H]1[C@H](O)[C@H]2O)O[C@@H]7CO)O[C@@H]6CO)O[C@@H]5CO)O[C@@H]4CO)O[C@@H]3CO | inactive | inactive | inactive | inactive | inactive | inactive | inactive | – | – | inactive | – | inactive | – | inactive | inactive | inactive | inactive | inactive | – | –
